Activity calls are given as the source filed them. Calls follow the shape of the full dose curve.
Columns and labels:
Test in all cases: Confirmatory Screen for Target Class Profiling of Small Molecule Inhibitors of Methyltransferases (AID 1745852); as to activity change, negative = inhibition: % is scaled to controls: 0 for no effect and ±100 for the full control effect
[1] = target: Catechol O-methyltransferase (Homo sapiens) (UniProt P21964); conditions: MTase-Glo luminescence, SAH detection, recombinant enzyme; measured here: COMT max response; stronger effect = lower value
Chain of Catechol O-methyltransferase (Homo sapiens) (P21964 whole entry, looked up): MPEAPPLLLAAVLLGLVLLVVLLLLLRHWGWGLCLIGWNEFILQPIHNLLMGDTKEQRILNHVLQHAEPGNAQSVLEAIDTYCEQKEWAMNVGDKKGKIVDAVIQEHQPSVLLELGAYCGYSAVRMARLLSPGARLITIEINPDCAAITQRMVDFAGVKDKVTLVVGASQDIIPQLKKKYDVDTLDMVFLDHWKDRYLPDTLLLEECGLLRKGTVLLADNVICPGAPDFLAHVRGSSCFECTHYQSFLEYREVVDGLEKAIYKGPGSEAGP

[2] = target: Guanidinoacetate N-methyltransferase (Homo sapiens) (UniProt Q14353); conditions: MTase-Glo luminescence, SAH detection, recombinant enzyme; activity change, negative = inhibition: at 57.3 µM (top of the series) unless noted; series mostly up to 57.3 µM
[3] = target: Nicotinamide N-methyltransferase (Homo sapiens) (UniProt P40261); conditions: MTase-Glo luminescence, SAH detection, recombinant enzyme; measured here: NNMT max response; stronger effect = lower value
Chain of Nicotinamide N-methyltransferase (Homo sapiens) (P40261 whole entry, looked up): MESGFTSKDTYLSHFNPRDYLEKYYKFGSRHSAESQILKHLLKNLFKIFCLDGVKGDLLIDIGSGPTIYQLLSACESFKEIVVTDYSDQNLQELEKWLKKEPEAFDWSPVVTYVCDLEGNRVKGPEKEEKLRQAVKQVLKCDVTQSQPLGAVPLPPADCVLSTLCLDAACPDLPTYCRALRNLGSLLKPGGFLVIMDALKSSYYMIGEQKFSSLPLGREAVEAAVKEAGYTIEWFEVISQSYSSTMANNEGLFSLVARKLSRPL

[4] = target: Phenylethanolamine N-methyltransferase (Homo sapiens) (UniProt P11086); conditions: MTase-Glo luminescence, SAH detection, recombinant enzyme; measured here: PNMT max response; stronger effect = lower value
Chain of Phenylethanolamine N-methyltransferase (Homo sapiens) (P11086 whole entry, looked up): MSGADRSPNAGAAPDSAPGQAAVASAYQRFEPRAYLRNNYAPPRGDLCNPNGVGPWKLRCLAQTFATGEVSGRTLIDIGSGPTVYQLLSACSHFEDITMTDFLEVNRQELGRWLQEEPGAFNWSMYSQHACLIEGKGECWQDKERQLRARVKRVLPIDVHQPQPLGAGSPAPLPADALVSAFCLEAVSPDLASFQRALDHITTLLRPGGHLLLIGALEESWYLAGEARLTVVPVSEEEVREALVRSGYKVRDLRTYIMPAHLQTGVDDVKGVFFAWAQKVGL
Potency is read from the fitted curve at half-maximal effect.

Compound	activity [1]	activity change, negative = inhibition [2]	activity [3]	activity [4]	Potency [2]
C[S+](=O)([O-])N1CCC(Cn2ccc3c(N4CCOCC4)nc(-c4cccc5[nH]ncc45)cc32)CC1	-13.4%	-3.16%	-5.17%	-54.3%	
CCN1CCN(c2nc3c(S(=O)(=O)c4ccc(C)cc4)nnn3c3ccccc23)CC1	-6.68%	-2.1%	-16.7%	-10.8%	
N#Cc1cc(CN2CCCC(C(=O)Nc3cccc(-c4ccc(F)cc4)c3)C2)c[nH]1 (stereo not given)	-4.34%	-9.38%	-14.2%	-5.67%	
CC(=O)Nc1cccc(-c2cc3c(cn2)CN(Cc2ccccc2)CCN3)c1	-2.16%	0.249% [at 85.7 µM]	-13%	-14.8%	
COc1ccc(C(=O)N(Cc2ccco2)S(=O)(=O)c2ccc3c(c2)n(C)c(=O)n3C)cc1	-5.23%	-1.3%	-20%	-5.7%	
COc1ccc(CCNc2nc3c(S(=O)(=O)c4ccccc4)nnn3c3ccccc23)cc1OC	-10.7%	-7.04%	-17.5%	-12.4%	
CNC(=O)NCCc1ncc(C)n1C1CCCCCCC1	1.76%	2.65%	-4.6%	-0.137%	
O=C(Cn1c(=O)oc2cc(S(=O)(=O)N3CCCC3)ccc21)NCCC1=CCCCC1	-0.904%	0.588%	1.35%	-61.9%	
CN(C)CCNC(=O)c1ccnc(-c2nnc3ccc(N(C)c4ccccc4)nn23)c1	-5.96%	-11.8% [at 85.7 µM]	-14.4%	-6.46%	
O=C(O)c1ccc2c(c1)C1C=CCC1C(c1ccc(Cl)cc1)N2 (stereo not given)	-24.7%		-22.4%	-23.3%	42.9 µM (active)
CCN(CC)c1cc(CCC(=O)N2CCN(c3cccc(OC)c3)CC2)ccn1	-2.67%	5.52%	1.73%	-3.99%	
CCOCCCN1C(=O)c2cc3c(OC)ccc(OC)c3n2CC1(C)C(=O)NC1CCCCC1 (stereo not given)	-8.08%	-4.76%	-17.7%	-10.4%	
CC(C)Cn1c(=O)c2ccccc2n2c(CCC(=O)N3CCN(c4ccccc4)CC3)nnc12	2.06%	0%	-46.8%	-1.48%	
O=C(CCCc1nnc2n3nc(-c4ccccc4)nc3c3ccccc3n12)NCCN1CCCC1	3.65%	0%	-3.84%	0%	
O=C1COc2ccc(-c3cccc(O)c3)nc2CN1Cc1ccc(C(F)(F)F)cc1	-39%	-7.53% [at 85.7 µM]	-22.9%	-51.9%	
O=C1c2ccccc2C(=O)c2c1cccc2S(=O)(=O)Nc1ccc(Cl)cc1	0.0726%	-0.67%	-1.28%	-37%	
CC(C)c1ccc(NC(=O)Cn2c(=O)oc3cc(S(=O)(=O)NCc4ccccc4)ccc32)cc1	0%	0%	-3.77%	0%	
CC1CCN(CCCNC(=O)CCc2nnc3n(Cc4ccc(F)cc4)c(=O)c4ccccc4n23)CC1	-10.3%	-2.12%	-14.9%	-5.49%	
Cc1ccsc1CCNC(=O)Cn1c(=O)oc2cc(S(=O)(=O)N3CCCC3)ccc21	-8.14%	-1.17%	-5.53%	-81.8%	
COc1cccc(Nc2ccnc(-c3nnc(C)n3C3CCCCC3)c2)c1	7.43%	17.8% [at 85.7 µM]	-22.9%	8.64%	

Compound	activity [1]	activity change, negative = inhibition [2]	activity [3]	activity [4]	Potency [2]
COc1ccc(OC)c2c1cc1n2CC(C)(C(=O)NC2CCCCC2C)N(Cc2ccco2)C1=O (stereo not given)	-9.78%	-6.29%	-25.6%	-10.3%	
O=c1c2ccccc2n2c(-c3cc(Cl)ccc3O)nnc2n1Cc1ccc(F)cc1	-12.1%		-13.1%	-27.8%	27.1 µM (active)
COc1ccc2nc([C@H]3CCN(C4CCCCC4)C3)[nH]c2c1	-5.45%	4.16% [at 85.7 µM]	-3.99%	-4.21%	
O=C(CCc1nnc2n(Cc3ccc(F)cc3)c(=O)c3ccccc3n12)NCCN1CCCC1	-4.07%	-0.511%	-16.1%	2.1%	
COc1ccc(OC)c2c1cc1n2CC(C)(C(=O)NC2CCCCCC2)N(Cc2ccccn2)C1=O (stereo not given)	3.33%		-20.5%	-2.24%	inactive
Cc1c(OCc2ccc(C(=O)O)o2)ccc2c(-c3ccccc3)cc(=O)oc12	-33.2%		-34.7%	-33.9%	24.1 µM (active)
CC(C)Cn1c(=O)c2ccccc2n2c(CCC(=O)N3CCN(Cc4ccccc4)CC3)nnc12	0.0224%	2.81%	-55.9%	-3.34%	
c1ccc(-c2[nH]nc3ncc(-c4cn[nH]c4)nc23)cc1	-73.4%		-59.9%	-83.4%	31.2 µM (active)
CCn1cc(CN2CCN(C(=O)c3cccs3)CC2)ccc1=O	0.352%	-2.5%	-1.21%	-6.54%	
Cc1ccc(CN2C(=O)c3ccc(-c4ccco4)n3CC2(C)C(=O)NCc2ccc(Cl)cc2)cc1 (stereo not given)	0%		-6.21%	1.57%	inactive
CC1CCN(CCCNC(=O)CCc2nnc3n(Cc4ccccc4)c(=O)c4ccccc4n23)CC1	0.801%	0%	-2.83%	2.06%	
COc1ccc(-c2cc(-c3cnn(C)c3)cn3cncc23)cn1	-23.7%	-6.32% [at 85.7 µM]	-36.8%	-7.46%	
c1ccc(CO[C@H]2COCCN(c3nc4ccccc4o3)C2)cc1	1.17%	2.9% [at 85.7 µM]	-5.26%	-0.271%	
CC(C)Cn1c(=O)c2ccccc2n2c(CCC(=O)N3CCN(c4cccc(Cl)c4)CC3)nnc12	-1.89%	1.7%	-35.8%	-10.3%	
CCCCN(C)C(=O)c1c(C)sc2ccn(CCC)c(=O)c12	-45.9%		-28.7%	-13.5%	12.1 µM (active)
FC(F)(F)c1cccc(-c2nccn3c(C4CN(Cc5ccc6cn[nH]c6c5)C4)ncc23)c1	0.457%	4.1%	-12.8%	-2.02%	
COCc1cc(NCCCNc2cccnc2)ncn1	-19.2%	-12.2%	-14.1%	-21%	
CCC1Oc2ccc(NS(=O)(=O)c3ccc(Cl)cc3)cc2CN(Cc2ccc(F)cc2)C1=O (stereo not given)	-6.43%	-14.3%	-24.1%	-6.42%	
COc1cncc(Nc2ncc(-c3ccccc3OC)c3c2OCC3)c1	0.728%	2.22% [at 85.7 µM]	-19.7%	0.675%	
COCCCNC(=O)c1cnc2n[nH]c(-c3ccccc3)c2n1	-62.1%		-64.3%	-75.1%	39.3 µM (active)

Compound	activity [1]	activity change, negative = inhibition [2]	activity [3]	activity [4]	Potency [2]
Cn1ncc2c(N3CCN(S(N)(=O)=O)CC3)nc(C3CCCC3)nc21	-8.84%	-4.64%	-39.7%	-18%	
O=C(NCc1ccc(Cl)cc1)c1ccc2c(=O)[nH]c3c(C(=O)NC4CCCC4)sc(=S)n3c2c1	-32.6%		-79.2%	-80.2%	42.9 µM (active)
O=C(CCc1nnc2n(CCc3ccccc3)c(=O)c3ccccc3n12)N1CCN(c2ccccc2)CC1	0%	0%	-41%	0.144%	
Cn1cnc(CN2CCNc3cc(Nc4ccccc4)ncc3C2)c1	7.14%	2.31% [at 85.7 µM]	4.88%	-5.41%	
COc1ccc(OC)c(NC(=O)c2sc(=S)n3c2[nH]c(=O)c2ccc(Cl)cc23)c1	-83.1%		-72.9%	-84.9%	24.1 µM (active)
CCN(CC)Cc1cnc2c(C(=O)N3CCCN4CCC[C@H]4C3)cnn2c1	-42.2%	7.01%	12.3%	8.45%	
O=C(Nc1ccc2c(N3CCCC3)ncnc2c1)c1cc(F)ccc1Cl	-8.67%	-7.52%	-15.4%	-17.8%	
CC1(C)[C@H](Cc2cc(-c3ccccc3)on2)C[C@@H]1NCC1CC1	1.83%	-0.152% [at 85.7 µM]	-6.44%	-13.1%	
CCOc1ccccc1CN1CCC(Cc2nc(-c3cccnc3)n[nH]2)C1 (stereo not given)	2.59%	0.265%	-34.4%	-0.0084%	
O=C(Nc1ccc2ncnc(N3CCCCC3)c2c1)C1CCCCC1	-75.6%		-81.1%	-86.5%	19.2 µM (active)
Fc1cccc(-c2nnn3c2nc(NCCc2ccccc2)c2ccccc23)c1	-4.7%	-1.64%	-12.6%	-9.28%	
O=C(Nc1ccc2c(N3CCOCC3)ncnc2c1)c1cccc(Cl)c1	-10.9%	-4.21%	-7.95%	-22.8%	
Cc1ccc(C(=O)O)c2c1N[C@@H](c1ccc(Cl)cc1)[C@H]1CC=C[C@@H]21	2.12%	0.676%	0.978%	2.78%	
COc1ccccc1-c1[nH]nc2ncc(C(=O)NCC3CC3)nc12	-33.3%	-13.8% [at 85.7 µM]	-16.5%	-40.5%	
CCN(CC)CCNC(=O)CCc1nnc2n(Cc3ccc(C)cc3)c(=O)c3ccccc3n12	-5.02%	-3.03%	-14.5%	0.867%	
CCCC1c2cccn2CCN1C(=O)Nc1ccccc1C(F)(F)F (stereo not given)	-12.1%	-8.26%	-18.7%	-13.3%	
COc1ccc(CCN2C(=O)c3cc4occc4n3CC2(C)C(=O)NC2CCCCCC2)cc1OC (stereo not given)	-3.67%	-1.83%	-64.2%	-5.31%	
CC(NC(=O)c1ccc2c(=O)nc3c(-c4cccc(F)c4)n[nH]n3c2c1)c1ccc(F)cc1 (stereo not given)	-18.4%		-28.4%	-25.5%	13.6 µM (active)
CCOc1cc(CNc2ccc(C(=O)O)cc2)ccc1OCc1ccccc1	-41.3%	0.912%	-22.2%	-2.65%	
Cc1noc2c(N3CCOCC3)cc(-c3cccs3)nc12	-4.75%	2.07% [at 85.7 µM]	-22.1%	-11.9%	

Reference: PubChem BioAssay (NCATS)
